# Test results from PubChem BioAssay (NCI).
# The panel holds about 83,000 compounds, 20% with a hit somewhere; the sample as a whole holds those more often.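 Percent growth is the endpoint: 0 to 100 indicates growth inhibition (40 means 60% inhibition), 0 means no net growth, and negative values indicate cell death.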 Unmarked numbers belong to inactive results. Activity calls are given as the source filed them.
# System: MCF7 breast
# Assay: NCI-60 one-dose screen, 48 h (100 = growth as untreated, 0 = no growth, -100 = all killed)
# Conditions: 10 µM
# Method: Growth inhibition of the MCF7 human tumor cell line is measured as a screen for anti-cancer activity. Cells are grown in 96 well plates and exposed to the test compound for 48 hours. Compounds are tested at a single concentration, which is 10^-5 M for most compounds. The reported endpoint is percent growth (GI% or GIPRCNT), where numbers from 0 - 100% represent growth inhibition, and numbers from -100% - 0 represent cell death. For example, a value of 40 represents 60% growth inhibition. A value of 0 means no net growth occurred over the course of the experiment. A value of -40 indicates 40% of cells at the beginning of the experiment died by the end of the experiment. A value of -100 means all cells are dead at the end of the experiment.
# NCI-60 Human Tumor Cell Lines Screen was performed using the standard one-dose NCI protocol, which is described in more detail at https://dtp.cancer.gov/discovery_development/nci-60/default.htm.
# Compounds with GIPRCNT values below 10 were considered active. Activity score was based on GIPRCNT using the following formula: […]
# Score is 0 for GIPRCNT values of 100 or above, 50 for GIPRCNT values of 0, and 100 for GIPRCNT values of -100.
row,SMILES,growth
1,O=C1NC2C=CC=CC2/C1=C1/SC(=S)N(C2CC(=O)N(c3ccc(Br)cc3)C2=O)C1=O (stereo not given),45.7%
2,C#CCOc1cc(N(CC)CC)ccc1C(C(=O)NC(C)(C)C)N(C(=O)C1CCc2cc(F)ccc2O1)c1ccc(F)cc1F (stereo not given),17.5%
3,CCOC(=O)C1=C(N)N(c2ccc(C)cc2)C2=C(C(=O)CC(C)(C)C2)C1c1ccccc1Br (stereo not given),56.6%
4,COc1cccc(O)c1/C=C1\SCc2cc3c(OC)cccc3[o+]c21,90%
5,COc1cc2oc(-c3cccc(C(=O)Nc4ccc(Cl)cc4)c3)cc(=O)c2c(OCCNC(=O)[C@@H](N)CO)c1OC,-51.8% (active)
6,O=[N+]([O-])c1cccc(-c2nnc3c(/C=C/c4ccccc4O)nc4ccccc4n23)c1,22.1%
7,COC(=O)CNC(=O)COc1c(OC)c(OC)cc2oc(-c3cccc(C(=O)Nc4ccc(Cl)cc4)c3)cc(=O)c12,22.5%
8,COc1cc(-c2nc3ccc(C)cc3[nH]2)ccc1OCc1nnc(-c2ccccc2Br)o1,44.4%
9,Nc1nnc(-c2c[nH]c3ncc(Br)cc23)c(-c2c[nH]c3ccc(Br)cc23)n1,15.7%
10,COc1ccc(C(=O)COc2ccc(NC(=O)Nc3ccc(Cl)c(C(F)(F)F)c3)cc2)cc1,17.1%
11,O=C(CSc1nc2ccccc2c(=O)n1-c1ccc(Cl)cc1)Nc1ccc(-c2nc3ccc([N+](=O)[O-])cc3[nH]2)cc1,20.9%
12,Cn1cc(/C=C(/SS/C(=C/c2cn(C)c3cccc(C(=O)O)c23)C(=O)O)C(=O)O)c2c(C(=O)O)cccc21,92.6%
13,Cc1ccc(COc2ccc(NC(=O)Nc3ccc(Cl)c(C(F)(F)F)c3)cc2)cc1,41.6%
14,Cn1cc(-c2nnc(N)nc2-c2c[nH]c3ccc(F)cc23)c2cc(Br)cnc21,27.7%
15,C#C[C@]1(O)CC[C@H]2[C@@H]3CC=C4c5sc(Nc6ccc(C(F)(F)F)cn6)nc5CC[C@]4(C)[C@H]3CC[C@@]21C,-28.7% (active)
16,CC1(C)CC[C@]2(C(=O)O)CC[C@]3(C)C(=CCC4[C@@]5(C)C[C@@H](O)[C@@H]6OC(c7cccc(F)c7)OC[C@@]6(C)C5CC[C@]43C)C2C1 (stereo not given in full),21.5%
17,O=C(CC(=O)Nc1ccc(Oc2ncnc3scc(Nc4n[nH]c(=S)s4)c23)cc1)Nc1ccc(Cl)cc1,11.7%
18,O=C(CSc1nc2ccccc2c(=O)n1-c1ccc(Cl)cc1)Nc1ccc(-c2nc3ccccc3[nH]2)cc1,-68.3% (active)
19,Cc1ccc2c(c1)C(=O)/C(=C/c1ccc([N+](=O)[O-])cc1)S2,3.81% (active)
20,O=C(CN1CCN(c2ncnc3c2cnn3-c2ccccc2)CC1)Nc1ccc(Br)cc1,36.8%

row,SMILES,growth
1,COc1ccc2[nH]cc(-c3nc(N)nnc3-c3cn(C)c4ncc(Br)cc34)c2c1,4.79% (active)
2,COc1ccc(Cc2nn(CC(=O)N/N=C/c3ccc([N+](=O)[O-])cc3)c(=O)c3c(C)noc23)cc1,55%
3,O=C(CC(=O)Nc1ccc(Oc2ncnc3scc(Nc4n[nH]c(=S)s4)c23)cc1)Nc1ccc(Br)cc1,86.8%
4,Cc1cc(N=C2NC(=O)S/C2=C\c2ccc(F)cc2)n[nH]1,7.74% (active)
5,COc1ccccc1-n1cc(C#N)c(N)c1C(=O)c1ccc(Cl)cc1Cl,16.4%
6,O=C(c1ccc(Cl)cc1)C(c1c[nH]c2ccccc12)c1c[nH]c2ccccc12,-69.3% (active)
7,CCOc1ccc(/C=N/NC(=O)Cn2nc(Cc3ccc(OC)cc3)c3onc(C)c3c2=O)cc1,27.9%
8,O=C(CN1CCN(c2ncnc3c2cnn3-c2ccccc2)CC1)Nc1ccc(Cl)cc1,27.6%
9,Fc1ccc(-c2csc(Nc3cccc(Nc4nc(-c5ccc(F)cc5)cs4)c3)n2)cc1,24.7%
10,COc1ccc(Cc2nn(CC(=O)N/N=C/c3ccc(Br)cc3)c(=O)c3c(C)noc23)cc1,40.4%
11,Cn1cc(-c2nc(N)nnc2-c2c[nH]c3ccccc23)c2cc(Br)cnc21,4.57% (active)
12,Cc1ccc2sc3c(c2c1)Oc1nc[nH]c(=O)c1C3c1cccc(F)c1 (stereo not given),60.9%
13,Cc1ccc2c(c1)C(=O)/C(=C/c1c[nH]c3ccccc13)S2,18.6%
14,O=C(c1ccccc1)c1ccc2nc(-c3ccccc3Br)[nH]c2c1,-6.39% (active)
15,COc1cc2oc(-c3cccc(C(=O)Nc4ccc(Cl)cc4)c3)cc(=O)c2c(OCCN)c1OC,-71.5% (active)
16,COc1cc(Nc2nc(O)c(/C=C3\C=Nc4ccccc43)s2)cc(OC)c1OC,-23.7% (active)
17,COc1ccc(-n2c(SCC(=O)NNS(=O)(=O)c3ccccc3)nc3ccc(Cl)cc3c2=O)cc1,83.2%
18,COc1ccc(OC)c(-n2cc(C#N)c(N)c2C(=O)c2ccc(Cl)cc2Cl)c1,16.1%
19,COc1cc(C2CC(c3ccc(Oc4ccc(Cl)cc4)cc3)=NN2c2nc(-c3ccc(Cl)cc3)c(C#N)c(N3CCOCC3)n2)cc(OC)c1OC (stereo not given),84.6%
20,O=C(Nc1ccc(OCc2ccc(F)cc2)cc1)Nc1ccc(Cl)c(C(F)(F)F)c1,3.2% (active)
